This is part of a sample that, as a whole, favours compounds with a hit. Of some 83,000 tested, about 20% had one in any assay.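 Interpretation: 100, growth as untreated; towards 0, rising growth inhibition; 0, no net growth; 0 to -100, cell death. Compounds scoring below 10 were considered active.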 A number with no mark means an inactive call. Activity calls are given as the source filed them.
Columns and labels:
Experiment in all cases: NCI-60 one-dose screen, 48 h (100 = growth as untreated, 0 = no growth, -100 = all killed)
Details in all cases: 10 µM unless noted
DU-145 prostate = system: DU-145 prostate
K-562 leukemia = system: K-562 leukemia
MALME-3M melanoma = system: MALME-3M melanoma
MDA-MB-231 breast = system: MDA-MB-231 breast
RXF 393 renal = system: RXF 393 renal
SF-268 CNS = system: SF-268 CNS
SF-295 CNS = system: SF-295 CNS
SF-539 CNS = system: SF-539 CNS
M14 melanoma = system: M14 melanoma
HCT-15 colon = system: HCT-15 colon
HT29 colon = system: HT29 colon
SNB-75 CNS = system: SNB-75 CNS
SNB-19 CNS = system: SNB-19 CNS
U251 CNS = system: U251 CNS
PC-3 prostate = system: PC-3 prostate
SK-MEL-5 melanoma = system: SK-MEL-5 melanoma
UACC-62 melanoma = system: UACC-62 melanoma
LOX IMVI melanoma = system: LOX IMVI melanoma
UACC-257 melanoma = system: UACC-257 melanoma
SK-MEL-28 melanoma = system: SK-MEL-28 melanoma

Row | Compound | growth (DU-145 prostate) | growth (K-562 leukemia) | growth (MALME-3M melanoma) | growth (MDA-MB-231 breast) | growth (RXF 393 renal) | growth (SF-268 CNS) | growth (SF-295 CNS) | growth (SF-539 CNS) | growth (M14 melanoma) | growth (HCT-15 colon) | growth (HT29 colon) | growth (SNB-75 CNS) | growth (SNB-19 CNS) | growth (U251 CNS) | growth (PC-3 prostate) | growth (SK-MEL-5 melanoma) | growth (UACC-62 melanoma) | growth (LOX IMVI melanoma) | growth (UACC-257 melanoma) | growth (SK-MEL-28 melanoma)
1 | N#CC(C#N)=NO | 111% | 108% | 99% | 108% | 105% | 100% | 101% | 99.8% | 110% | 104% | 91.7% | 89.1% | 102% | 95.2% | 71.8% | 108% | 102% | 95.8% | – | –
2 | CCN1CCN(Cc2ccc(-c3cc4c(N[C@H](C)c5ccccc5)ncnc4[nH]3)cc2)CC1 | 40.5% | 5.11% (active) | 1.62% (active) | 30.3% | 26.4% | 52% | 68.8% | 60.5% | 7.83% (active) | 50.1% | 4.82% (active) | – | 46.2% | 56.8% | 41.3% | 59.8% | 7.59% (active) | 13.5% | -5.38% (active) | 16.7%
3 | COC(=O)N[C@@H](C)CNc1nccc(-c2cn(C(C)C)nc2-c2cc(Cl)cc(NS(C)(=O)=O)c2F)n1 | 79.6% | 69.4% | 1.63% (active) | 61% | 42.7% | 82.2% | 103% | 91.2% | 3.81% (active) | 53.6% | 7.99% (active) | – | 108% | 87.2% | 90.7% | 51.4% | -11% (active) | 37.5% | -25.8% (active) | -0.756% (active)
4 | C/C=C/C=N/NC(=S)Nc1ccccc1 | 104% | 88.9% | 96.5% | 89.9% | 119% | 100% | 98.9% | 89.5% | 96.5% | 99% | 106% | – | 102% | 88.4% | 88.2% | 104% | 89.5% | 88.6% | 81.1% | 97.5%
5 | O=c1[nH]ccc2c(S(=O)(=O)N3CCCNCC3)cccc12 | 62.2% | 104% | 82.2% | 87.3% | 57.8% | 54.3% | 74.5% | 76.5% | 88.3% | 93.3% | 82.2% | – | 97.4% | 101% | 86.9% | 109% | 70.1% | 90.6% | 99.1% | 67%
6 | CSc1nc2ncncc2[nH]1 | 112% | 93.9% | 111% | 99.3% | 45.4% | 105% | 81% | 89.6% | 90.7% | 101% | 99.4% | – | 100% | – | 106% | 101% | 104% | 97.5% | 114% | 75.1%
7 | C[C@@H](Oc1cc(C(=O)Nc2ccc(C(=O)N3CCN(C)CC3)cc2)nnc1N)c1c(Cl)ccc(F)c1Cl | 84.7% | 28.7% | 65.2% | 62.2% | 62.6% | 70.3% | 13.9% | 64.9% | 76.9% | 46.9% | 9.76% (active) | 71.2% | 75.7% | – | 52.4% | 36.8% | 62% | 33.2% | 60.9% | 70.9%
8 | COc1cc2c(Oc3ccc(NC(=O)C4(C(=O)Nc5ccc(F)cc5)CC4)cc3F)ccnc2cc1OCCCN1CCOCC1 | 16.4% | -12.1% (active) | -71.6% (active) | -60.3% (active) | -94.5% (active) | 11.6% | -82.9% (active) | -90.5% (active) | -65.9% (active) | -26% (active) | -59.2% (active) | -96.9% (active) | 10.6% | – | 7.39% (active) | -96.1% (active) | -67.8% (active) | -89.5% (active) | -85.3% (active) | -78.2% (active)
9 | Nc1ccc(S(=O)(=O)O)c2cc(S(=O)(=O)O)cc(O)c12 | 105% | 117% | 109% | 106% | 114% | 111% | 110% | 95.8% | 90.7% | 101% | 108% | – | 105% | 108% | 97.8% | 103% | 112% | 90.2% | 109% | –
10 | CNC(=O)c1cc(Oc2cccc3nc(Nc4ccc(Cl)c(F)c4)ccc23)ccn1 | 71.3% | 83.8% | 1.36% (active) | 73.5% | 8.19% (active) | 55.4% | 51.5% | 41.1% | 80.2% | 59.3% | 82.5% | – | 30.3% | 53.3% | 66.1% | 44.8% | 52.3% | 59.6% | 74.5% | 48.8%
11 | COCCN1CCN(Cc2ccc(-c3n[nH]c4c3C(=O)c3c(NC(=O)NN5CCOCC5)cccc3-4)cc2)CC1 | 4.89% (active) | -0.714% (active) | -63.1% (active) | -18.1% (active) | -87.4% (active) | 6.61% (active) | 2.78% (active) | -86.2% (active) | -52.6% (active) | -13.6% (active) | -22.3% (active) | – | 2.99% (active) | 1.69% (active) | 3.15% (active) | -23.8% (active) | -44.9% (active) | -77.2% (active) | -19.1% (active) | -39.7% (active)
12 | CNC(=O)c1cc(Oc2cccc3nc(Nc4ccc(Oc5ccccc5)cc4)ccc23)ccn1 | 83.4% | 41% | 78.2% | 71.6% | 91.3% | 75.4% | 60.2% | 90.8% | 68.6% | 54.7% | 62.5% | – | 92% | 65.6% | 35.4% | 36.3% | 62.6% | 83% | 77.2% | 77.4%
13 | N#Cc1c(-c2ccc(Cl)cc2)csc1NC(=O)Nc1cccc(C(F)(F)F)c1 | 16.9% | 9.25% (active) | 14.8% | -0.969% (active) | 59.5% | 27.9% | 3.47% (active) | 37.9% | 20.4% | 11.7% | 13% | – | 12.1% | 6.02% (active) | 11.1% | 22.4% | 12.5% | 5.9% (active) | 27.8% | 14.3%
14 | C=CC(=O)Nc1cc2c(Nc3ccc(F)c(Cl)c3)ncnc2cc1OCCCN1CCOCC1 | 14.9% | 2.24% (active) | 27.3% | 0.732% (active) | -53.1% (active) | -5.09% (active) | 53.4% | -24.4% (active) | -62.3% (active) | -32% (active) | -74.9% (active) | – | 17.4% | 21.2% | 17.5% | 48.7% | -49.7% (active) | -87% (active) | 35.1% | -19% (active)
15 | COC(=O)C1CCc2sc3ncnc(Nc4cn[nH]c4C(=O)Nc4ccc(CN5CCN(C)CC5)cc4)c3c21 (stereo not drawn) | -44.6% (active) | -24% (active) | -72.3% (active) | -0.275% (active) | -78.9% (active) | -1.56% (active) | 26.4% | -77.3% (active) | -0.905% (active) | 7.28% (active) | -0.301% (active) | -22.4% (active) | 21.6% | -24.2% (active) | 9.88% (active) | -59.3% (active) | 58.8% | 0.377% (active) | – | 23.5%
16 | O=C(Nc1nc2cccc(-c3ccc(CN4CCS(=O)(=O)CC4)cc3)n2n1)C1CC1 | 35.4% | 36.5% | 105% | 81.8% | 50.7% | 70.7% | 88.8% | 79.1% | 90.8% | 94.7% | 65.4% | – | 48% | 65.3% | 76.9% | 74.6% | 87.6% | 60.4% | 86.2% | 90.2%
17 | Cc1cc(-c2cc(OC(=O)c3ccccc3)ccc2Cl)cc2nnc(Nc3ccc(OCCN4CCCC4)cc3)nc12 | 83.2% | -21.5% (active) | 79.2% | 70.6% | 59.3% | 92.8% | 92.7% | 87.1% | -8.09% (active) | -66.9% (active) | 63.9% | – | 91.9% | – | -20.2% (active) | 83.1% | 75.6% | 48.4% | 52.1% | –

Reference: PubChem BioAssay (NCI)
